Where “and” joins values, the source holds several entries; their conditions need not be identical. Equal entries are not always repeated. Results filed as inconclusive are left out. Some compounds were tested as several samples or in several runs, with calls that do not always agree. Calls of active or inactive are those of the source. The calls were made as follows: active = hit-call score of the fitted dose curve at least 0.9, where 1 is the maximum; inconclusive = response in the unintended direction; inactive = score below 0.9.
What was measured:
[1] = ATG_XTT_Cytotoxicity: Cytotoxicity Assessment in the Attagene TRANS-FACTORIAL HepG2 Assay (AID 2283584)
Method in brief: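 Cells: human HepG2, transiently transfected with MRTU reporter constructs. Exposure 24 h. Readout: XTT, cell number. Baseline/neg ctrl DMSO; loss-of-signal scored.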

[2] = TOX21_p53_BLA_p2_viability: Viability Assessment in the Tox21 HCT-116 p53 Agonism Beta-lactamase Assay, Phase 2 (AID 2283591);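 also: compound exposure lasted 16 h at 37 °C; actives lower the ATP signal meaning cytotoxicity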
Method in brief: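 Cytotoxicity readout: CellTiter-Glo ATP luminescence, 30 min at room temperature, after the beta-lactamase read. Cells were HCT116 exposed 16 h at 37C to compounds pin-transferred at 217-fold dilution from DMSO stocks.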

[3] = biological target: Cellular tumor antigen p53 (Homo sapiens) (UniProt P04637); assay: TOX21_p53_BLA_p2_ratio: Tox21 HCT-116 p53 Agonism Beta-lactamase Assay, Ratio, Phase 2 (AID 2283592)
Method in brief: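 Plated HCT116 p53-bla cells (4000/well) received compound after 5 h, then 16 h at 37C/5% CO2. CCF4-AM added, 2 h RT. Ratio of 460 to 530 nm emission taken as the p53 reporter signal.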

[4] = biological target: Cellular tumor antigen p53 (Homo sapiens) (UniProt P04637); assay: TOX21_p53_BLA_p3_ratio: Tox21 HCT-116 p53 Agonism Beta-lactamase Assay, Ratio, Phase 3 (AID 2283596)
Method in brief: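 Cells were seeded at 4000/well, rested 5 h at 37C, then dosed with DMSO compound solutions (217-fold dilution) for 16 h. CCF4-AM substrate was loaded for 2 h at room temperature, and the 460/530 nm emission ratio was fitted for gain of signal versus DMSO.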

[5] = TOX21_p53_BLA_p4_viability: Viability Assessment in the Tox21 HCT-116 p53 Agonism Beta-lactamase Assay, Phase 4 (AID 2283597);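 also: hits lower the luminescence signal meaning cytotoxicity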
Method in brief: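 Readout: ATP luminescence (CellTiter-Glo), measured 30 min after reagent addition at RT. The reagent followed a 2 h CCF4-AM incubation, and the cells had been exposed to compound for 16 h at 37C.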

[6] = biological target: Cellular tumor antigen p53 (Homo sapiens) (UniProt P04637); assay: TOX21_p53_BLA_p5_ratio: Tox21 HCT-116 p53 Agonism Beta-lactamase Assay, Ratio, Phase 5 (AID 2283599)
Method in brief: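 Beta-lactamase reporter ratio (blue 460 nm over green 530 nm, 405 nm excitation) after 2 h CCF4-AM loading, in HCT-116 cells exposed 16 h at 37 C to compounds pinned at 217-fold dilution. Increases relative to DMSO baseline scored.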

[7] = TOX21_p53_BLA_p5_viability: Viability Assessment in the Tox21 HCT-116 p53 Agonism Beta-lactamase Assay, Phase 5 (AID 2283600)
Method in brief: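 Workflow: seed 4000 cells per well, wait 5 h, add compounds (DMSO, 217-fold dilution), incubate 16 h, load CCF4-AM 2 h, add CellTiter-Glo, read luminescence after 30 min.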

[8] = biological target: Cellular tumor antigen p53 (Homo sapiens) (UniProt P04637); assay: TOX21_p53_BLA_p4_ratio: Tox21 HCT-116 p53 Agonism Beta-lactamase Assay, Ratio, Phase 4 (AID 2283601)
Method in brief: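 Signal is the blue/green (460nm/530nm) ratio of cleaved versus uncleaved CCF4-AM substrate, read after 2 h substrate loading. Cells were HCT116 carrying the p53-responsive beta-lactamase reporter, dosed 16 h at 37C, 5% CO2; CellTiter-Glo measured in parallel.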

[9] = Tanguay_ZF_120hpf_MORT_legacy: (Legacy) Oregon State University Tanguay Lab 120 Hour Post-fertilization zebrafish Assay for Mortality (AID 2283633);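 as to AC50: fitted as increase in binary mortality versus DMSO negative control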
Method in brief: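 5D WT zebrafish, chorion removed 4 hpf; 1 embryo/well from 6 hpf; static exposure to 120 hpf, 28C, dark, sealed. Final DMSO 0.64%. Readout: binary mortality, brightfield, 24 + 120 hpf; DMSO as negative control.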

[10] = Tanguay_ZF_120hpf_YSE_legacy: (Legacy) Oregon State University Tanguay Lab 120 Hour Post-fertilization zebrafish Assay for Yolk Sac Edema (AID 2283634);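 as to AC50: actives raise the incidence of yolk sac edema above the DMSO baseline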
Method in brief: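 Dechorionate (pronase, 4 hpf) → place one 6 hpf embryo per well → static compound exposure, sealed and foil-covered, 28C, to 120 hpf → record yolk sac edema as present or absent. Final DMSO 0.64%.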

[11] = Tanguay_ZF_120hpf_AXIS_legacy: (Legacy) Oregon State University Tanguay Lab 120 Hour Post-fertilization zebrafish Assay for Body Axis Malformation (AID 2283635);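 as to AC50: potency for an increased fraction of larvae scored with body axis malformation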
Method in brief: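 Chorion is removed with pronase at 4 hpf, then single 6 hpf embryos are dosed (final DMSO 0.64%) and held statically at 28C in sealed, foil-covered plates. At 120 hpf body axis malformation is recorded as present or absent.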

[12] = Tanguay_ZF_120hpf_SNOU_legacy: (Legacy) Oregon State University Tanguay Lab 120 Hour Post-fertilization zebrafish Assay for Snout Malformation (AID 2283637)
Method in brief: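 Binary snout-malformation call at 120 hpf in wild-type 5D embryos, chorion removed by pronase, under static exposure from 6 hpf at 28C (0.64% DMSO). Embryos dying by 24 or 120 hpf excluded.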

[13] = Tanguay_ZF_120hpf_JAW_legacy: (Legacy) Oregon State University Tanguay Lab 120 Hour Post-fertilization zebrafish Assay for Jaw Malformation (AID 2283638)
Method in brief: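 Steps: dechorionate 4 hpf embryos (pronase); plate 1/well at 6 hpf; add test chemical, 0.64% DMSO final; seal, cover, hold at 28C statically to 120 hpf; score jaw defect presence/absence microscopically. Dead embryos not scored.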

[14] = Tanguay_ZF_120hpf_OTIC_legacy: (Legacy) Oregon State University Tanguay Lab 120 Hour Post-fertilization zebrafish Assay for Otic Vesicle Malformation (AID 2283639)
Method in brief: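 Brightfield scoring at 120 hpf, binary present/absent; DMSO negative control, 5uM trimethyltin chloride positive control. Static exposure at 28C, final DMSO 0.64% (vol/vol). Dead embryos not scored for malformation.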

[15] = Tanguay_ZF_120hpf_PE_legacy: (Legacy) Oregon State University Tanguay Lab 120 Hour Post-fertilization zebrafish Assay for Pericardial Edema (AID 2283640);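 as to AC50: potency for increased incidence of pericardial edema versus DMSO baseline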
Method in brief: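 Embryos from wild-type 5D adults were staged, then dosed in 0.64% DMSO. They were kept sealed in the dark at 28C until 120 hpf. Pericardial edema was then recorded as present or absent.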

[16] = Tanguay_ZF_120hpf_BRAI_legacy: (Legacy) Oregon State University Tanguay Lab 120 Hour Post-fertilization zebrafish Assay for Brain Malformation (AID 2283641)
Method in brief: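 Wild-type 5D larvae, static waterborne exposure to 120 hpf, 28C, 0.64% v/v DMSO. Brightfield scoring of brain defects, binary; dead embryos excluded. Positive ctrl 5uM trimethyltin chloride.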

[17] = Tanguay_ZF_120hpf_SOMI_legacy: (Legacy) Oregon State University Tanguay Lab 120 Hour Post-fertilization zebrafish Assay for Somite Malformation (AID 2283647)
Method in brief: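 Read-out: presence or absence of somite malformation in 120 hpf larvae, gain-of-signal relative to DMSO baseline. Embryos lacked chorion (pronase, 4 hpf) and were exposed statically from 6 hpf at 28C; dead larvae not scored.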

[18] = Tanguay_ZF_120hpf_PFIN_legacy: (Legacy) Oregon State University Tanguay Lab 120 Hour Post-fertilization zebrafish Assay for Pectoral Fin Malformation (AID 2283648);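 also: each larva judged yes or no for fin defect by brightfield with dead larvae skipped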
Method in brief: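 Pectoral fin malformation was recorded as a binary endpoint at 120 hpf in wild-type Tropical 5D larvae, which had been dechorionated and exposed statically from 6 hpf at 28C in 0.64% DMSO. Dead embryos were excluded.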

[19] = LTEA_HepaRG_LDH_cytotoxicity: Cytotoxicity Assessment in the Life Technologies and Expression Analysis (LTEA) Assay (AID 2283563)
Method in brief: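 Cells were thawed and plated for 48 h. Medium was then replaced with serum-free induction medium. Chemicals (8 half-log points, maximum 100 uM, 0.5% DMSO) were added in duplicate for 48 h, after which spent medium was assayed for LDH.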

Chain of Cellular tumor antigen p53 (Homo sapiens) (P04637 whole entry, looked up): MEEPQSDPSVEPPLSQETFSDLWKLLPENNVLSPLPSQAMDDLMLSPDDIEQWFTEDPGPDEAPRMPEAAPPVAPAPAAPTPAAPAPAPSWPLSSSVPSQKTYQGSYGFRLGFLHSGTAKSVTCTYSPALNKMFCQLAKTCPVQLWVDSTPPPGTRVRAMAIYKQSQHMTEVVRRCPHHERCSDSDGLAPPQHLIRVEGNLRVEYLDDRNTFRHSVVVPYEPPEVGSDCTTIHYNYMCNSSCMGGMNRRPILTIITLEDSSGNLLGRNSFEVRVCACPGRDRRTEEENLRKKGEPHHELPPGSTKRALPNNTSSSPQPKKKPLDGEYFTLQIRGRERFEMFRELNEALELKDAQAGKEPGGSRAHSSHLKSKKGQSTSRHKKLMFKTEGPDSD

## ClC1C(Cl)C(Cl)C(Cl)C(Cl)C1Cl (stereo not given)
[1]
  outcome: inactive
[2]
  outcome: inactive
[3]
  outcome: inactive
[4]
  outcome: inactive
[5]
  AC50: 72.6 µM (active)
  outcome: inactive
[6]
  AC50: 86.7 µM (active)
  outcome: inactive
[7]
  outcome: inactive
[8]
  outcome: inactive
[9]
  outcome: inactive
[10]
  outcome: inactive
[11]
  outcome: inactive
[12]
  outcome: inactive
[13]
  outcome: inactive
[14]
  outcome: inactive
[15]
  outcome: inactive
[16]
  outcome: inactive
[17]
  outcome: inactive
[18]
  outcome: inactive

## O=C(O)CCCOc1ccc(Cl)cc1Cl
[1]
  outcome: inactive
[2]
  outcome: inactive
[3]
  outcome: inactive
[4]
  outcome: inactive
[5]
  outcome: inactive
[6]
  outcome: inactive
[7]
  outcome: inactive
[8]
  outcome: inactive
[9]
  outcome: inactive
[10]
  AC50: 42.6 µM (active)
[11]
  AC50: 48.7 µM (active)
[12]
  outcome: inactive
[13]
  outcome: inactive
[15]
  AC50: 24.2 µM (active)
[16]
  outcome: inactive
[17]
  outcome: inactive

## COP(=S)(OC)Oc1ccc([N+](=O)[O-])cc1
[1]
  outcome: inactive
[2]
  outcome: inactive
[3]
  outcome: inactive
[4]
  outcome: inactive
[5]
  outcome: inactive
[6]
  outcome: inactive
[8]
  outcome: inactive
[9]
  outcome: inactive
[10]
  outcome: inactive
[11]
  outcome: inactive
[12]
  outcome: inactive
[13]
  outcome: inactive
[14]
  outcome: inactive
[15]
  outcome: inactive
[16]
  outcome: inactive
[17]
  outcome: inactive

## C[C@H]1[C@H](c2ccc(Cl)cc2)SC(=O)N1C(=O)NC1CCCCC1
[19]
  outcome: inactive
[2]
  outcome: inactive
[3]
  outcome: inactive
[4]
  outcome: inactive
[6]
  outcome: inactive
[7]
  outcome: inactive
[9]
  outcome: inactive
[10]
  outcome: inactive
[11]
  outcome: inactive
[12]
  outcome: inactive
[13]
  outcome: inactive
[14]
  outcome: inactive
[15]
  outcome: inactive
[16]
  outcome: inactive
[17]
  outcome: inactive

## O=C(O)COc1ccc(Cl)cc1Cl
[1]
  outcome: inactive
[2]
  outcome: inactive
[3]
  outcome: inactive
[5]
  outcome: inactive
[6]
  outcome: inactive
[7]
  outcome: inactive
[8]
  AC50: 0.116 nM (active)
  outcome: inactive
[9]
  outcome: inactive
[10]
  outcome: inactive
[11]
  outcome: inactive
[12]
  outcome: inactive
[13]
  outcome: inactive
[14]
  outcome: inactive
[15]
  outcome: inactive
[16]
  outcome: inactive

## COP(=S)(OC)Oc1ccc(SC)c(C)c1
[1]
  outcome: inactive
[2]
  outcome: inactive
[3]
  outcome: inactive
[4]
  outcome: inactive
[5]
  outcome: inactive
[6]
  outcome: inactive
[7]
  outcome: inactive
[8]
  outcome: inactive
[9]
  outcome: inactive
[10]
  outcome: inactive
[11]
  outcome: inactive
[12]
  outcome: inactive
[13]
  outcome: inactive
[14]
  outcome: inactive
[15]
  outcome: inactive
[16]
  outcome: inactive

## COC(=O)c1ccccc1S(=O)(=O)NC(=O)Nc1nc(C)nc(OC)n1
[1]
  outcome: inactive
[2]
  outcome: inactive
[3]
  outcome: inactive
[8]
  outcome: inactive

## CCS(=O)(=O)c1cccnc1S(=O)(=O)NC(=O)Nc1nc(OC)cc(OC)n1
[1]
  outcome: inactive

## CC[C@H](C)[C@H]1O[C@]2(C=C[C@@H]1C)C[C@@H]1C[C@@H](C/C=C(\C)[C@@H](O[C@H]3C[C@H](OC)[C@@H](O[C@H]4C[C@H](OC)[C@@H](O)[C@H](C)O4)[C@H](C)O3)[C@@H](C)/C=C/C=C3\CO[C@@H]4[C@H](O)C(C)=C[C@@H](C(=O)O1)[C@]34O)O2 (tested in a mixture with another compound)
[2]
  AC50: 9.13 µM (active) and 43.5 µM (active)
[3]
  AC50: 17.6 µM (active)
  outcome: inactive
[4]
  AC50: 28.7 µM (active)
[5]
  AC50: 6.67 µM (active) and 35.5 µM (active)
[6]
  AC50: 31.4 µM (active)
  outcome: inactive
[7]
  AC50: 7.91 µM (active) and 42.1 µM (active)
[8]
  outcome: inactive
[9]
  AC50: 13.9 µM (active)
[10]
  outcome: inactive
[11]
  AC50: 8.9 µM (active)
[12]
  AC50: 934 nM (active)
[13]
  outcome: inactive
[14]
  outcome: inactive
[15]
  AC50: 0.808 µM (active)
[16]
  AC50: 15.6 µM (active)
[17]
  outcome: inactive

## N#Cc1c(Cl)c(Cl)c(Cl)c(C#N)c1Cl
[2]
  AC50: 22.5 µM (active)
  outcome: inactive
[3]
  AC50: 15.7 µM (active)
  outcome: inactive
[4]
  AC50: 815 nM (active) and 77.5 µM (active)
[5]
  AC50: 2.04 µM (active) and 2.82 µM (active)
[6]
  AC50: 85.4 µM (active) and 17.1 µM (active)
[7]
  AC50: 17.1 µM (active) and 15.8 µM (active)
[8]
  AC50: 1.11 µM (active) and 1.12 µM (active)
[9]
  AC50: 24.8 µM (active)
[11]
  outcome: inactive
[12]
  outcome: inactive
[13]
  outcome: inactive
[14]
  outcome: inactive
[15]
  outcome: inactive
[16]
  outcome: inactive
[17]
  outcome: inactive

## CCCN(CCOc1c(Cl)cc(Cl)cc1Cl)C(=O)n1ccnc1
[1]
  outcome: inactive
[2]
  outcome: inactive
[3]
  AC50: 86.1 µM (active)
[4]
  AC50: 75 µM (active)
  outcome: inactive
[5]
  outcome: inactive
[6]
  AC50: 75.3 µM (active)
  outcome: inactive
[7]
  outcome: inactive
[8]
  AC50: 74600 nM (active)
  outcome: inactive
[9]
  outcome: inactive
[10]
  outcome: inactive
[11]
  outcome: inactive
[12]
  outcome: inactive
[13]
  outcome: inactive
[14]
  outcome: inactive
[15]
  outcome: inactive
[16]
  outcome: inactive
[17]
  outcome: inactive
[18]
  outcome: inactive

— PubChem BioAssay (EPA / NIEHS)
